# Values joined by “and” are separate entries in the source; they are usually repeats but may differ in a detail not shown here. Equal values may be shown once. About 83,000 compounds went through this panel and 20% of them were active in at least one assay; those are over-represented in the sample as a whole.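 Activity criterion: percent growth below 10, measured after cells in 96-well plates were exposed to a single compound concentration for 48 hours.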 Active and inactive are the calls of the source.
# Test system: MDA-MB-468 breast
# Assay: NCI-60 one-dose screen, 48 h (100 = growth as untreated, 0 = no growth, -100 = all killed)
# Conditions: 10 µM unless noted
row,Compound,growth
1,COc1cccc2c1C(=O)c1c(O)c3c(c(O)c1C2=O)C[C@@](O)(/C(C)=N/NC(=O)c1cccc([N+](=O)[O-])c1)C[C@@H]3OC1CC(N)C(O)C(C)O1 (stereo not given in full),-18.9% (active)
2,COc1ccc(C2=NN(C=O)C(c3ccc(OS(=O)(=O)c4ccc(C)cc4)c(OC)c3)C2)cc1 (stereo not given),18.1% (inactive)
3,Cc1ccc(NC2=C(Cl)C(=O)c3nc(C)ccc3C2=O)cc1,-81.9% (active)
4,C/C(=C\CCc1ccoc1)CC/C=C(\C)CCCNc1ccc(F)cc1,89.8% (inactive)
5,COc1cc(C2CC(c3cccc(Nc4ccnc5cc(Cl)ccc45)c3)=NN2C=O)cc(OC)c1OC (stereo not given),-37.1% (active)
6,CCOC(=O)c1c2c(n3ccc(NC(=O)CCN4CCCC4)cc13)C(=O)c1ncccc1C2=O,-82% (active)
7,COc1cc(NC(C)CCCNC(C)C)c2ncccc2c1OC (stereo not given),32.8% (inactive)
8,Cn1c2ccc(Br)cc2c2c3c(c4c5ccccc5[nH]c4c21)C(=O)N(O)C3=O,-52.5% (active)
9,OC(CBr)CCBr (stereo not given),97.4% (inactive)
10,O=C1/C(=C\c2ccccn2)c2ccccc2N1c1c(Cl)cccc1Cl,-17.2% (active)
11,C#CCOc1ccc(-c2csc(NC(=O)C=C)n2)cc1NS(=O)(=O)c1cccc2c(N(C)C)cccc12,11.3% (inactive)
12,O=S(=O)(Nc1ccc(Cl)c(Cl)c1)c1ccc(-c2cnc(C3CC3)o2)cc1,7.72% (active)
13,CCOC(=O)C1C(=O)NC(C(=O)OCC)(C(=O)OCC)C1CC (stereo not given),108% (inactive)
14,Nc1nc(N)c2cc(Sc3cccc(C(F)(F)F)c3)ccc2n1,-4.8% (active)
15,CCCCCCC(CC#N)(CCC)CCCC (stereo not given),101% (inactive)
16,CCCCn1c(=O)[nH]c(N)c(C(c2ccc(Cl)cc2)c2c(N)[nH]c(=O)n(CCCC)c2=O)c1=O,10.1% (inactive)
17,N#C/C(=C\c1cccc2c1OCO2)C(=O)Nc1sc2c(c1C#N)CCCC2,100% (inactive)
18,CCN(CC)c1ccc2cc(C(=O)NCCOCCOCCOCCn3cc(CCC(=O)Nc4ccc(C(=O)c5ccc(NC(=O)OC(C)(C)C)cc5)cc4)nn3)c(=O)oc2c1,51.3% (inactive)
19,O=C(/C=C/c1cccc2ccccc12)c1ccc(NC(=O)c2ccccc2CN2C(=O)c3ccccc3C2=O)cc1,51.3% (inactive)
20,CCCCCCc1cc(N=Nc2ccc(S(=O)(=O)Nc3cc(C)nc(C)n3)cc2)c(O)cc1O,102% (inactive)

row,Compound,growth
1,N#CSCc1ccc(CSC#N)c(Cl)c1,44.1% (inactive)
2,O=C(Oc1ccc2ccc(=O)oc2c1)c1ccc(Cl)cc1,115% (inactive)
3,CC(=O)OCCOc1cc(Cl)c(Cl)cc1Cl,93.9% (inactive)
4,CCOC(=O)Nc1nc2ccccc2[nH]1,99.4% (inactive) and 26.8% (inactive)
5,O=S(=O)(NCCCNc1nccc(-n2cnc3ccccc32)n1)c1ccc(F)cc1,50.2% (inactive)
6,CCN(CC)c1ccc(N=C2C=CC(=O)C=C2NC(C)=O)cc1,98.7% (inactive)
7,CCOC(=O)Oc1c(OC)cc(C(=O)O[C@@H]2C[C@@H]3CN4CCc5c([nH]c6cc(OC)ccc56)[C@H]4C[C@@H]3[C@H](C(=O)OC)[C@H]2OC)cc1OC,98.8% (inactive)
8,O=C(NCCCCCCNC(=O)c1c2c(nc3ccccc13)-c1cccnc1SC2)c1c2c(nc3ccccc13)-c1cccnc1SC2,90.4% (inactive)
9,Cc1cc(N=Nc2ccc(C)c(N=Nc3cc(C)c(N)cc3N)c2)c(N)cc1N,96.7% (inactive) and 60.3% (inactive)
10,COc1ccc(-c2nnc(COc3ccc(NC(=O)Nc4cccc(C(F)(F)F)c4)cc3F)o2)cc1,46.1% (inactive)
11,Cc1ccc(-c2cc(O)c(-c3ccc(C)cc3C)cc2O)c(C)c1,46.5% (inactive)
12,C=C(C)[C@@H]1CC[C@]2(C(=O)O)CC[C@]3(C)[C@H](CC[C@@H]4[C@@]5(C)C[C@@H](CC#Cc6ccccc6)C(=O)C(C)(C)[C@@H]5CC[C@]43C)[C@@H]12,19.8% (inactive)
13,COc1cc(-c2nc3sccn3c2-c2ccnc(NCCNS(=O)(=O)c3ccccc3)n2)ccc1F,40.2% (inactive)
14,O=C1NC(=O)[C@@H](c2cn3c4c(cccc24)CCC3)[C@@H]1c1c[nH]c2ccccc12,-0.826% (active)
15,Cc1ccc(NC(=O)N[C@@H](Cc2cc(F)cc(F)c2)C(=O)NC2C(=O)N3CCC[C@H]3C(=O)N3CCCC[C@H]3C(=O)N[C@@H](C)C(=O)N3C[C@H](C)C[C@H]3C(=O)O[C@H]2C)c(F)c1 (stereo not given in full),-12.1% (active)
16,O=C(NCCCNC(=O)OCc1ccc2cccc(O)c2n1)OCc1ccc2cccc(O)c2n1,11.3% (inactive)
17,Cc1ccc(CNc2c3ccccc3nc3cc(NC(=O)CCN4CCCC4)ccc23)cc1,-29.3% (active)
18,COc1ccc(COc2cc3oc(=O)c4cc(C(C)O)ccc4c3cc2OC)cc1 (stereo not given),41% (inactive)
19,CCOC(=O)c1cc2c(n1Cc1cc(OC)cc(OC)c1)-c1oncc1CCC2,22.4% (inactive)
20,COc1cc(-c2cc(C(=O)Nc3nc4ccccc4s3)nc3cc(-c4ccccc4)nn23)cc(OC)c1OC,59.6% (inactive)

# From PubChem BioAssay (NCI)
